PubChem BioAssay AID623868 (Vanderbilt High Throughput Screening Facility, 2012)
The whole screen tested about 2,100 compounds, of which about 760 (36%) were called active.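 How the source made its calls: active means thallium-flux fluorescence traces judged by eye to show enhanced or reduced glutamate response, manual score 1 or -1, so both directions (some results past the limit were not filed as active); inactive means the rest, including fluorescent or raised-baseline compounds.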 A selection follows.

assay: non-GIRK thallium flux modulation in mGlu8 cells, confirmation, counter-screen for GIRK activator project, cell-based, HEK-293 rmGlu8, no GIRK (AID 623868); details: thallium flux fluorescence, at 10 µM, actives lie on both sides, codes: 1 enhancer, -1 blocker, 0 none, thallium stimulus containing EC20 glutamate;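 further: extra codes mark interference with 3 for fluorescent and 4 for baseline rise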

| Compound | manual score |
| --- | --- |
| COC(=O)c1ccc(C(=O)NC(=S)Nc2nc3c(s2)CCCC3)cc1 | 1 (active) |
| CCOc1ccc(N2C(=O)/C(=C/c3cc(OC)c(OC)c(OC)c3)N(CC(=O)OC)C2=S)cc1 | 0 (inactive) |
| CCN(CC)CCCNC(=O)c1cc(-c2ccc(Cl)c(Cl)c2)on1 | 0 (inactive) |
| CCC(=O)N1c2ccc(C)cc2C2=NNC(=S)NC21O (stereo not given) | 1 (active) |
| Cc1nccn1CCc1nc(N)nc(N)n1 | 0 (inactive) |
| O=C(NC(=S)NCCC1=CCCCC1)c1cncc(Br)c1 | 1 (active) |
| CCOc1ccccc1OCCCCCc1c(C)n[nH]c1C | 0 (inactive) |
| Cc1sc2c(c1C)CN(C1CC(C)(C)NC(C)(C)C1)CN2C(=O)c1ccco1 | 0 (inactive) |
| CCCOc1ccc(/C=N/NC(=O)C(=O)Nc2ccccn2)cc1 | 1.5 (inactive) |
| CCOC(=O)c1c(C)oc2ccc(O)c(CN3CCCCC3)c12 | 0 (inactive) |
| CCNc1ccc2noc3c2c1C(=O)c1ccccc1-3 | 0 (inactive) |
| COc1ccccc1C1=Nn2c(nnc2C2CCCCC2)SC1 | 0 (inactive) |
| COc1ccccc1NC(=O)c1cc(C(=O)Nc2ccccc2OC)cc(N2C(=O)CCC2=O)c1 | 0 (inactive) |
| Cc1ccc(OCC(O)Cn2c(=N)n(CCN3CCCCC3)c3ccccc32)cc1 (stereo not given) | 0 (inactive) |
| CCN1CCN(C(=O)c2ccc3c(=O)n(C4CCCC4)c(=S)[nH]c3c2)CC1 | 0 (inactive) |
| COc1ccc(/C=C/C(=O)N2CCN(S(=O)(=O)/C=C/c3ccccc3)CC2)cc1OC | 0 (inactive) |
| COc1cc(/C=C2/C(=O)N=C(N)N2C)cc(OC)c1OC | 0 (inactive) |
| C/C(=N\NC(=O)c1ccccc1O)c1ccc(Br)s1 | 1 (active) |
| CCCC1COC(Cn2cncn2)(c2ccc(C)cc2)O1 (stereo not given) | 0 (inactive) |
| CC(c1ccco1)N(C(=O)c1ccccc1NS(=O)(=O)c1cc([N+](=O)[O-])ccc1Cl)c1ccccn1 (stereo not given) | 1 (active) |
| Cc1sc2nc(CN3CCCC3)nc(N3CCN(S(=O)(=O)c4cccs4)CC3)c2c1C | 0 (inactive) |
| CCOC(=O)c1ccc(CNCc2ccc(Br)cc2)cc1 | 0 (inactive) |
| Cc1cccc(NC(=S)NC(=O)c2cc(-c3ccccc3)nc3ccccc23)c1 | 0 (inactive) |
| Cc1nn2c(NCCCN(C)C)c3c(nc2c1-c1ccccc1)CCC3 | 0 (inactive) |
| O=c1c2ccccc2[nH]c(=S)n1CCCN1CCN(C2CCCCC2)CC1 | 1 (active) |
| COC(=O)C(C)N(C(=O)c1cccc2ccccc12)c1c(C)cccc1C (stereo not given) | -1 (active) |
| Cc1ccccc1NC1=NC(=S)N(c2ccccc2)C12CCOC(C)(C)C2 (stereo not given) | 1 (active) |

| Compound | manual score |
| --- | --- |
| CCNC(=S)N/N=C1\CCCCc2ccccc21 | 0.5 (inactive) |
| Cc1ccccc1OCC(=O)N/N=C/c1cccn1C | 0 (inactive) |
| COc1ccc(CCNC(=O)CSc2nnc(-c3ccc(F)cc3)c3ccccc23)cc1OC | -1 (active) |
| CC(C)c1ccc2occ(-c3nn[nH]n3)c(=O)c2c1 | 0 (inactive) |
| CC(C)N(C(=O)CN(C#N)c1nc(N(C)C)nc(N(C)C)n1)c1ccccc1 | 0 (inactive) |
| COc1ccc(/C(C)=N/NC(=S)NCc2ccco2)cc1 | 1 (active) |
| C=CCN(CC=C)S(=O)(=O)c1ccc(NC(=S)NC(=O)c2ccco2)cc1 | 0.5 (inactive) |
| CNC(=S)N/N=C(\C)c1ccc(C)c(C)c1 | 0.5 (inactive) |
| FC(F)(F)c1ccc2nnc(-c3c(Cl)cccc3Cl)n2c1 | 0 (inactive) |
| Cc1nc2nc(Cc3ccccc3)[nH]n2c(=O)c1Cc1ccccc1 | 0 (inactive) |
| O=C1OCCC1Sc1nc2cc(Cl)ccc2n1Cc1ccccc1 (stereo not given) | 1 (active) |
| S=C(NN=C1C2CC3CC(C2)CC1C3)Nc1ccccc1 | 1 (active) |
| CCOc1cc(/C=N/NC(=O)CNc2cccc(C)c2)ccc1OC(=O)c1ccccc1 | 0 (inactive) |
| COc1cc(OC)c(-c2c3cc(O)c(=O)cc-3oc3cc(O)c(O)cc23)cc1OC | 3 (inactive) |
| CC(C)(C)NC(=O)C(c1ccncc1)N(C(=O)c1csnn1)c1ccccc1 (stereo not given) | 0 (inactive) |
| Cc1ccc(C)c(OCC(O)CN2C(C)CCCC2C)c1 (stereo not given) | 0 (inactive) |
| C=CCNc1nc(N2CCCC2)nc2ccccc12 | 0 (inactive) |
| COc1cc(C(=O)NC2CC3CCCC(C2)N3CC(=O)Nc2ccccc2)cc(OC)c1OC (stereo not given) | -1 (active) |
| O=C(NCCN1CCN(C(=O)Nc2ccccc2)CC1)Nc1ccccc1 | 0 (inactive) |
| Cc1cs/c(=N\N=C\c2cccc([N+](=O)[O-])c2)n1Cc1ccco1 | 0 (inactive) |
| O=C(NC(=S)N1CCN(c2ccc(C(F)(F)F)cc2[N+](=O)[O-])CC1)c1cccs1 | 1 (active) |
| N#CCN1C(=S)N=C(Nc2cccc(Cl)c2)C12CCCCC2 | 0 (inactive) |
| O=C(NCCCN1CCN(c2cccc(Cl)c2)CC1)c1cccc(N2CCCC2=O)c1 | 0 (inactive) |
| COC(=O)C1=NN(C(=O)c2ccc(Cl)cc2)C(O)(c2ccccc2)C1 (stereo not given) | 1 (active) |
| CCCn1nc2cc(C(=O)NCCc3ccc(C)cc3)ccc2c1OCC | 0 (inactive) |
| CCC(C)n1c(=S)[nH]c2c(sc3ccc([N+](=O)[O-])cc32)c1=O (stereo not given) | 1 (active) |
| Cc1c(C#N)c2ncn(CC#N)c(=O)c2n1-c1ccccc1 | 0 (inactive) |

| Compound | manual score |
| --- | --- |
| Clc1cccc(CSc2nnc(-c3ccccn3)n2Cc2ccco2)c1 | -0.5 (inactive) |
| CCc1cc(C(=O)NNC(=S)Nc2cc(C)ccc2C)cs1 | 1 (active) |
| CCOC(=O)Cn1c(=N)n(CCOc2cccc(C)c2)c2ccccc21 | 0 (inactive) |
| CCCn1c(O)c(N=NC(=O)c2ccco2)c2ccccc21 | 1 (active) |
| CN(C)Cc1c(O)ccc2occ(C(O)c3ccccc3)c12 (stereo not given) | 0 (inactive) |
| CCC1(c2ccc(Cl)cc2)NC(=S)N(c2ccccc2)N1 (stereo not given) | 1 (active) |
| CCCCOc1ccc(C(=O)OC2CC(C)N(C)CC2C)cc1 (stereo not given) | 0 (inactive) |
| COCCN(C(=O)Cc1cccs1)C(C(=O)NCc1ccc(OC)cc1)c1ccccc1 (stereo not given) | 0 (inactive) |
| CCCCCCc1cc2cc(C(=O)NC)c(=N)oc2cc1O | 3 (inactive) |
| Cc1cc(C)c(NC(=O)c2ccc(S(=O)(=O)N(C)C)cc2)c(C)n1 | 0 (inactive) |
| CN(C)Cc1cc(C(C)(C)C)c(O)c(C(C)(C)C)c1 | 0 (inactive) |
| CCOC(=O)c1cccc(-n2c(C)cc(C=O)c2C)c1 | 0 (inactive) |
| COc1ccc(/C=C2\SC(=O)NC2=S)cc1OC | 1 (active) |
| S=C(Nc1ccc(Oc2ccccc2)cc1)NC1CCCC1 | 0 (inactive) |
| c1ccc(Cc2nnc(-c3ccccc3)o2)cc1 | 0 (inactive) |
| CCOC(=O)c1ccc(NC(=S)NC(=O)COc2ccccc2)cc1 | 0 (inactive) |
| O=C(NC1CC1)c1ccc(CSCc2cccc(F)c2)o1 | 0 (inactive) |
| O=C(N/N=C\c1cc(Br)c(Br)o1)c1cncc(Br)c1 | 1 (active) |
| CC(/C=C\c1cccnc1)=C/C(=O)O | 0 (inactive) |
| N#CCCN(Cc1ccccc1)C(=S)NC(=O)c1ccccc1 | 1 (active) |
| Cc1cccc(N2C(N)=NC(N)=NC23CCCCC3)c1 | 0 (inactive) |
| CC1Cc2nc(SCC(=O)Nc3nc4ccccc4s3)n(C)c(=O)c2S1 (stereo not given) | -1 (active) |
| COc1ccc(-c2nc(C#N)c(NCCCN(C)C)o2)cc1OC | 0 (inactive) |
| COCCNC(=O)CN1C(=O)CSc2ncccc21 | 0 (inactive) |
| CN1C(=O)NC(c2ccccc2)C2=C1CN(Cc1ccccc1)C2=O (stereo not given) | 0 (inactive) |
| C/C(CC(=O)NCC(C)C)=N\NC(=O)COc1cc(C)c(Br)cc1Br | 0 (inactive) |
| O=C1NC(=S)SC1=C1CCCCCC1 | 1 (active) |

| Compound | manual score |
| --- | --- |
| CCC1c2ccc(C)n2CCN1C(=O)Nc1ccccc1C(=O)OC (stereo not given) | 0 (inactive) |
| O=C(Nc1ccc(SC(F)F)cc1)C12CCC(CC1)C2 | 0 (inactive) |
| Cc1ccc(N2CC(C(=O)N/N=C/c3sccc3C)CC2=O)cc1 (stereo not given) | 0 (inactive) |
| Cc1onc(-c2ccccc2)c1C(=O)NNC(=S)NC(=O)c1ccc(Br)cc1 | 1 (active) |
| CC1CCN(C(=S)NC(=O)c2ccccc2)CC1 | 0.5 (inactive) |
| CC(C)n1c(CCC(=O)O)ccc1-c1ccccc1 | 0 (inactive) |
| O=C(CSc1ccccc1)N(c1ccc(Br)cc1)c1nccs1 | 0 (inactive) |
| Cc1ccc2oc(=O)c3cnn(CC(=O)N4CCc5ccccc5C4)c3c2c1 | -1 (active) |
| COc1ccc(C2c3ccc4ccccc4c3Oc3ncn(CCN4CCOCC4)c(=N)c32)cc1 (stereo not given) | 0 (inactive) |
| CCOC(=O)C1=C(C)NC2=C(C(=O)C(C(=O)OCC)C(c3cccc(OC)c3)C2)C1c1ccccn1 (stereo not given) | -0.5 (inactive) |
| O=C(COc1ccc(Cl)cc1Cl)NC(=S)N1CCCc2ccccc21 | 1 (active) |
| Cc1nc2c(-c3ccccc3)c(C)[nH]n2c(=O)c1Cl | 0 (inactive) |
| O=C1c2ccccc2NC(c2ccc(-c3ccc(Br)cc3)o2)N1O (stereo not given) | 1 (active) |
| O=C(COc1ccccc1Cl)NC(=S)N1CCc2ccccc21 | 1 (active) |
| COc1cccc(NC(=O)C(Sc2nc3ccccc3c(=O)n2CC(C)C)c2ccccc2)c1 (stereo not given) | 1 (active) |
| CC(C)(C)NC(=O)C(=O)NNC(=O)c1ccc(C(C)(C)C)cc1 | 1 (active) |
| CCCN(CCC)C(=S)NC(=O)c1ccc(Cl)cc1Cl | 1 (active) |
| CC1(C)CC(=O)C2=C(C1)OC(/N=C/N1CCOCC1)=C(C#N)C2c1ccccc1 (stereo not given) | -1 (active) |
| Cc1ccccc1NC(=S)NNC(=O)c1csc2c1CCC(C)C2 (stereo not given) | 1 (active) |
| CCOc1ccc(C(=O)NC(=S)N(Cc2ccccc2)Cc2ccccc2)cc1 | 1 (active) |
| Cc1ccc(NCC(=O)Nc2cccc(S(=O)(=O)N(C)C)c2)c(Cl)c1 | 0 (inactive) |
| S=c1[nH]nc(-c2ccco2)n1/N=C/c1ccc(Cl)cc1Cl | 1 (active) |
| CC(C)(C)c1ccc(OCCON2C(=O)CCC2=O)c(Cl)c1 | 0 (inactive) |
| O=C(NC(=S)Nc1ccccc1)c1csnn1 | 1 (active) |
